Rows were chosen to be rich in hits. Some 7.6% of all compounds tested hit in one or more screens of this group.
hERG WT inh – qHTS for Inhibitors of KCHN2 3.1: Wildtype qHTS; 340,000 compounds, 0.37% hits; Voltage-gated inwardly rectifying potassium channel KCNH2 (Homo sapiens), Q12809; AID 720551, 2013; activity change, % at 1.84 µM; U2OS, BacMam KCNH2, thallium flux FluxOr; hits give low values;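 active means maximum activity change below -70%; inconclusive means maximum activity change between -70% and -50%; inactive means maximum activity change above -50%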
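U2OS cells were transduced with wild-type KCNH2 virus (2.03 x 10^8 / mL) for 4 h at room temperature, then cultured overnight at 37 C. Thallium flux was read with FluxOr dye. Rate constants were normalized to DMSO controls.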
SW480 rerep – A quantitative high throughput screen for small molecules that induce DNA re-replication in SW480 colon adenocarcinoma cells | AID 624297, 2012 | 340,000 compounds, 1.8% hits | SW480 DNA re-replication, Hoechst DNA content imaging, 48 h | Potency, µM (titrated, usually from 46.1 µM), usual class: activators; further: nearly all actives have a fitted effect of over 55% in size
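SW480 cells exposed to compounds for 48 hr at 37 C, 5% CO2, then Hoechst-stained 40 min. Nuclear DNA content imaged by fluorescence scanning (405 nm excitation, 500-530 nm emission); re-replication scored as increased high-intensity nuclei.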
KB-V1 cytotox – qHTS assay for MDR1-selective chemotherapeutics: Primary screen using the drug-selected MDR subline cells KB-V1. KB-V1 MDR cells viability, CellTiter-Glo, 72 h. Potency, µM (doses to about 46.1 µM), usual class: cytotoxic. 400,000 compounds, 3.4% hits. AID 1347076, 2019; further: nearly all actives have a fitted effect of over 60% in size
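KB-V1 MDR subline cells in DMEM (phenol-red free, 10% FBS) exposed to compounds in qHTS concentration series for 72 h at 37 degrees C. Viability read by CellTiter-Glo luminescence; concentration-effect curves fitted after normalization and correction.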
MCF10A rereplic – A quantitative high throughput screen for small molecules that induce DNA re-replication in MCF 10a normal breast cells; AID 624296, 2012; MCF 10A DNA re-replication, Hoechst nuclear intensity, 48 h; Potency, µM (top dose mostly 46.1 µM), usual class: activators; 350,000 compounds, 2.9% hits; further: nearly all actives have a fitted effect of over 50% in size
KCNH2 3.1 inh – qHTS for Inhibitors of KCHN2 3.1: Mutant qHTS. Potassium voltage-gated channel subfamily H member 2, brain isoform KCNH2 3.1 (human). U2OS KCNH2 3.1, thallium flux FluxOr; hits give low values. activity change, % (tested at about 1.8 µM). 340,000 compounds, 0.95% hits. AID 720553, 2013;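 active means maximum activity change below -70%; inconclusive means maximum activity change from -70% to -50%; inactive means maximum activity change above -50%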;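 further: thallium influx rate constant from kinetic fluorescence after stimulation buffer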
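Kinetic fluorescence (2 min after stimulation buffer) measures Tl+ influx through KCNH2 3.1 expressed by viral transduction in U2OS cells; the rate constant is normalized against DMSO controls serving as positive and negative references.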
KB-3-1 tox – qHTS assay for MDR1-selective chemotherapeutics: Primary screen using the parental adenocarcinoma cell KB-3-1; 400,000 compounds, 1.4% hits; Potency, µM (doses to about 46.1 µM), usual class: cytotoxic; KB-3-1 viability, CellTiter-Glo ATP luminescence, 72 h; further: nearly all actives have a fitted effect of over 60% in size
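Cells are dispensed, compounds pinned in, plates held at 37 °C for 72 h, then CellTiter-Glo is added and luminescence read after 10 minutes. Cell line: parental KB-3-1 in phenol-red-free DMEM, 10% FBS.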
Each line names hits and unclear results; the compound was inactive in the other large screens. Unless noted, the call rests on the fitted dose curve; in most records, active means well fitted curve in the direction sought with a large enough effect; inconclusive means small, poorly fitted or top-dose-only effect, or another doubt; inactive means no such curve, though single readings can be large; an effect the other way counts as inactive or inconclusive.

CC1(C(=O)Nc2cccc3ccccc23)CCN1C(=O)Cc1ccccc1Cl (centres undefined)	none (no result: hERG WT inh, SW480 rerep, MCF10A rereplic, KCNH2 3.1 inh)
Cc1cc(NC(=O)c2cc(-c3ccccc3C)nc3ccccc23)no1	none
CCCc1cc(C(=O)NNC(=S)Nc2cccc(C)c2)cs1	KB-V1 cytotox 14.6µM
COc1cc(/C=C/C(=O)Nc2nc3ccc(S(=O)(=O)N(C)C)cc3s2)cc(OC)c1OC	SW480 rerep 10µM, MCF10A rereplic inconclusive, KB-3-1 tox inconclusive
CN(C)CCCN(C(=O)CCc1ccccc1)c1nc2c(F)cccc2s1	KCNH2 3.1 inh -71
Clc1ccc(CSc2nncn2-c2ccc3c(c2)OCCO3)cc1	SW480 rerep 21µM, KB-V1 cytotox inconclusive, MCF10A rereplic 9.2µM, KB-3-1 tox 13µM
Cc1ccc(Sc2nnc(Cc3ccccc3)c3ccccc23)cc1	SW480 rerep inconclusive, KB-V1 cytotox inconclusive, MCF10A rereplic inconclusive
CCOc1cc(C(=O)N2CCN(C/C=C/c3ccccc3)CC2)cc(OCC)c1OCC	KB-V1 cytotox inconclusive, MCF10A rereplic inconclusive
COc1ccccc1C(CNC(=O)C(CCSC)NC(=O)c1ccccc1Cl)N1CCCC1 (centres undefined)	SW480 rerep inconclusive
CCOc1cccc(C(=O)Nc2ccc(NC(=O)c3cc4ccccc4o3)c(OC)c2)c1	KB-V1 cytotox inconclusive, MCF10A rereplic inconclusive
CCCCn1c(SCC(=O)N2CCCc3ccccc32)nc2c1c(=O)n(C)c(=O)n2C	KB-V1 cytotox inconclusive
Cc1ccc(N(CC(O)Cn2nc(C)cc2C)S(=O)(=O)c2ccc3ccccc3c2)cc1 (centres undefined)	KB-V1 cytotox 5.8µM
CCC(=O)NNc1nc2c(C)c(C)ccc2s1	none
CCOC(=O)C1(CCc2ccccc2)CCN(C2Cc3ccccc3C2)CC1	hERG WT inh inconclusive, MCF10A rereplic inconclusive, KCNH2 3.1 inh -78.9
O=C(CCS(=O)(=O)c1ccc(F)cc1)Nc1nnc(-c2ccc(F)cc2)o1	SW480 rerep inconclusive, MCF10A rereplic inconclusive
CCOC(=O)N1CCN(c2c(NCc3ccc(Cl)cc3)c(=O)c2=O)CC1	SW480 rerep 6.51µM, MCF10A rereplic 10.3µM, KB-3-1 tox 10.3µM
COc1ccc(N2CC(C(=O)Nc3nnc(SCC(=O)NCC4CCCO4)s3)CC2=O)cc1 (centres undefined)	hERG WT inh -128, KCNH2 3.1 inh -197
N#CCCn1cc(/C=C2\NC(=S)N(c3ccccc3)C2=O)c(-c2ccc(-c3ccccc3)cc2)n1	SW480 rerep inconclusive, MCF10A rereplic 5.8µM, KB-3-1 tox inconclusive
Cc1ccccc1Cn1nnc(C(=O)Nc2cccc(C)c2C)c1N	KB-V1 cytotox 13µM, MCF10A rereplic 15µM, KB-3-1 tox inconclusive
O=C(NC(NNc1ccc([N+](=O)[O-])cc1)(C(F)(F)F)C(F)(F)F)c1ccc(Cl)cc1	MCF10A rereplic 15µM
CN(C)c1ccc(S(=O)(=O)NCC(=O)NCCOc2ccccc2F)cc1[N+](=O)[O-]	SW480 rerep inconclusive
CC(=O)c1cccc(NC(c2ccc(F)cc2)c2nnc(-c3ccccc3)o2)c1 (centres undefined)	none (no result: hERG WT inh, SW480 rerep, MCF10A rereplic, KCNH2 3.1 inh)
Cn1c(SCC(=O)NC2CCCCC2)nnc1-c1ccccc1F	SW480 rerep 9.2µM
CCn1nc(NC(=O)C(C)(C)C)c2cc3cccc(C)c3nc21	SW480 rerep inconclusive, MCF10A rereplic 6.51µM
CCCCn1c(SCC(=O)N2c3ccccc3Sc3ccccc32)nc2c1c(=O)n(C)c(=O)n2C	SW480 rerep inconclusive, KB-V1 cytotox 14.6µM, KB-3-1 tox 16.4µM
O=C(Nc1cc(=O)[nH]c(=O)[nH]1)c1cc(Cl)ccc1Cl	SW480 rerep 21µM, KB-V1 cytotox inconclusive, MCF10A rereplic inconclusive, KB-3-1 tox 4.1µM
O=C(Cc1ccccc1F)Nc1ccc(SC(F)F)cc1	none (no result: KCNH2 3.1 inh)
CCn1cc(C(=O)NCCCOC)c(=O)c2cc(S(=O)(=O)N3CCCC3)ccc21	none
COc1ccc(CCNC(=O)C(C(=O)c2ccccc2)n2cc(Cl)ccc2=O)cc1OC (centres undefined)	KB-V1 cytotox 16.4µM
Fc1cccc(F)c1-n1c(CN2CCCCC2)csc1=S	SW480 rerep 15µM, KB-V1 cytotox inconclusive, MCF10A rereplic inconclusive, KB-3-1 tox 23µM (no result: KCNH2 3.1 inh)
C[n+]1cccc2ccc3c(c21)OC(N)=C(C#N)C3c1ccccc1 (centres undefined)	none
O=C(NCc1ccncc1)[C@@H]1CCCN1C(=O)[C@@H]1CCCN1C(=O)c1c(F)cccc1F	none (no result: hERG WT inh, SW480 rerep, MCF10A rereplic, KCNH2 3.1 inh)
Cc1ccc2cc(C#N)c(NCCNC(=O)C3CCC3)nc2c1C	SW480 rerep inconclusive, KB-V1 cytotox 15µM, MCF10A rereplic inconclusive, KB-3-1 tox inconclusive
COc1ccc(C(=O)/C=C/C(=O)N(CC(=O)NC2CCCCC2)Cc2ccccc2)c(O)c1	SW480 rerep 6.5µM, MCF10A rereplic inconclusive, KB-3-1 tox inconclusive
CN(C)c1cccc(C(=O)Nc2nc3ccc(S(=O)(=O)N4CCCC4)cc3s2)c1	KB-V1 cytotox 21µM, KB-3-1 tox 10µM (no result: hERG WT inh, SW480 rerep, MCF10A rereplic, KCNH2 3.1 inh)
O=S(=O)(Nc1cccc(-c2cn3cccnc3n2)c1)c1ccc(F)cc1	KB-V1 cytotox 21µM
CCN(CC)S(=O)(=O)c1cc(NC(=O)C(C)N2CCc3ccccc32)ccc1C (centres undefined)	SW480 rerep inconclusive, KB-V1 cytotox inconclusive, MCF10A rereplic inconclusive, KB-3-1 tox inconclusive
Cc1ccc(-n2ncc3c(N4CCN(Cc5ccccc5)CC4)ncnc32)cc1C	KB-V1 cytotox inconclusive (no result: hERG WT inh, SW480 rerep, MCF10A rereplic, KCNH2 3.1 inh)
CCCOC(=O)c1[nH]c2c(c1C)C(=O)CC(c1ccc(OC)c(OC)c1)C2 (centres undefined)	KB-V1 cytotox inconclusive
Cc1cc(C)c2c(N)c(C(=O)Nc3ncc(C)s3)sc2n1	SW480 rerep inconclusive, KB-V1 cytotox inconclusive, MCF10A rereplic 9.2µM
O=C(NC(=S)Nc1cccc(Cl)c1N1CCOCC1)c1cccs1	none
O=c1[nH]ncc(N/N=C/c2ccccc2)c1Cl	KB-V1 cytotox inconclusive, MCF10A rereplic inconclusive
CSC1(SC2=NCCN2)SC2(NCCN2)S1	SW480 rerep inconclusive, KB-V1 cytotox inconclusive, MCF10A rereplic 3.7µM, KB-3-1 tox inconclusive
COc1ccc(OC)c(/C=C/C(=O)c2ccc3c(c2)OCCO3)c1	KB-V1 cytotox inconclusive, MCF10A rereplic 21µM, KB-3-1 tox inconclusive
CC1=CC(=O)C(C(C)=Nc2ccccc2Cl)C(=O)O1 (centres undefined)	none
COc1cc(C(=O)NC(C)C2CC3CCC2C3)ccc1OC(F)F (centres undefined)	KB-V1 cytotox 21µM
COc1ccc([C@H]2CC(=O)C=C(c3ccc(Cl)c(F)c3)C2)cc1	none
COc1cc(C(=O)Nc2nc3ccc(S(C)(=O)=O)cc3s2)cc(OC)c1C	SW480 rerep 18µM
Cc1ccc2c(C(=O)CNc3nc(C)c(C)s3)c(C)[nH]c2c1	none (no result: hERG WT inh, SW480 rerep, MCF10A rereplic, KCNH2 3.1 inh)
CCCC(=O)N1CCN(c2ccc(NC(=O)c3cccs3)cc2Cl)CC1	none
